# Sfp PPTase inh: blocks B. subtilis Sfp PPTase activity. Q9F4F7. Biochemical Sfp PPTase activity, qHTS. Potency, µM, actives largely listed as inhibitors. 310,000 tested, 3.5% active;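 also: the enzyme is Sfp with the accession as filed and its product quenches rhodamine fluorescence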
#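 Reaction rates are the 30-min fluorescence difference (ex 525, em 598 nm) in wells containing 15 nM Sfp, 5 uM rhodamine-CoA and 12.5 uM BHQ-2-YbbR at pH 7.6 with 10 mM MgCl2.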
# RORg inh: blocks mouse ROR gamma transcriptional activity; P51450; Drosophila S2 Gal4-RORgamma UAS-luciferase reporter, 20 h; Potency, µM (series often up to 53.6 µM), usual class: inhibitors; 310,000 tested, 5.4% active; AID 2551; also: nearly all actives have a fitted effect of over 60% in size
#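 Stably transfected Drosophila Schneider cells are the test system, with ROR gamma fused to Gal4 and luciferase under UAS control; luminescence is read after 20 hr of 700 uM copper sulfate induction at ambient temperature.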
# Epigenetic reg: derepresses silenced GFP reporter in murine cells | murine LDR cells, GFP reporter derepression, 30 h | Potency, µM (doses to about 53.9 µM), actives largely listed as activators | AID 1865 | 280,000 tested, 0.2% active; also: nearly all actives have a fitted effect of over 60% in size
#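 GFP-positive cell count by laser-scanning cytometry (objects 20–120 um) after 30 h, 37 C compound exposure of murine LDR cells; reporter is CMV-GFP integrated at a silenced locus, inducible by HDAC or DNMT inhibitors.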
# VP16 counter: Gal4-VP16 reporter inhibition counter-screen; Drosophila S2 Gal4-VP16 UAS-luciferase, luminescence, 20 h; Potency, µM (titrated, usually from 53.6 µM), usual class: inhibitors; 310,000 tested, 3.5% active;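 also: Gal4-VP16 expression switched on by copper sulfate through the metallothionein promoter; nearly all actives have a fitted effect of over 50% in size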
# PINK1 expr mod: modulators of PINK1 expression; Potency, µM (top dose mostly 76.6 µM), usual class: activators; 410,000 tested, 0.2% active; PINK1 immunofluorescence, high-content cytometry, 24 h; AID 624263; active = well fitted activation curve with a large enough effect; inconclusive = small, poorly fitted or top-dose-only effect; cell line not stated here; also: nearly all actives have a fitted effect of over 65% in size
#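 Stable cell line treated 24 h with compounds at 5 concentrations (CCCP controls), then fixed and immunostained for PINK1 plus nuclear and cell stains; PINK1 immunofluorescence quantified by laser-scanning microplate cytometry.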
# ClpP mod: qHTS Assay for Activators of ClpP | ATP-dependent Clp protease proteolytic subunit (Bacillus subtilis (strain 168)), P80244 | purified B. subtilis ClpP, FRET peptide cleavage, 20 min | Potency, µM (doses to about 57.5 µM) | 340,000 tested, 1.9% active; active = well fitted falling curve with a large enough effect; inconclusive = small, poorly fitted or top-dose-only effect; inactive = no such curve, though single readings can be large or run the other way; also: the source files actives as falling curves though it sought activators and does not explain the sign; nearly all actives have a fitted effect of over 65% in size
#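 ClpP 10 microg/mL final, pH 8 Tris/KCl buffer with BSA, glycerol, Tween-20; compound pinned in; FRET-FV substrate; RT 20 min; Ex320/Em430; ΔFRET vs ADEP 5.8 microM, DMSO, no enzyme.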
# Hits are given with their value; i = inactive; ? = inconclusive; nt = not tested or not shown; [ ] = remark or other dose. Most compounds without a hit are left out; they make up all but 8.1% or so of the library. Unless noted, calls follow the shape of the dose curve; as a rule, active = well fitted curve in the direction sought with a large enough effect; inconclusive = small, poorly fitted or top-dose-only effect, or another doubt; inactive = no such curve, though single readings can be large; an effect the other way counts as inactive or inconclusive.
SMILES,Sfp PPTase inh,RORg inh,Epigenetic reg,VP16 counter,PINK1 expr mod,ClpP mod
COc1ccc2c(c1)c1c(c(=O)n(Cc3ccccc3)c(=O)n1CC(=O)NCc1ccccc1Cl)n2C,nt,nt,i,nt,i,?
COc1ccc(C(=O)CSc2nnc(-c3ccco3)c(-c3ccco3)n2)cc1,8.91µM,i,i,i,i,i
O=C(COc1ccccc1[N+](=O)[O-])N1CCC(c2nc3ccccc3o2)CC1,nt,nt,i,nt,i,i
COc1ccc(CCNC(=S)Nc2cccc(C)c2)cc1,i,7.08µM,i,10µM,i,i
CC(=O)c1cccc(NS(=O)(=O)c2ccc(C(=O)Nc3ccccc3)cc2)c1,i,?,nt,10µM,i,i
COC(=O)N1C(=O)[C@@](c2ccc(OC)cc2)(C(C)C)N1C(=O)OC,i,i,nt,i,i,i
COc1ccccc1N(Cc1ccccc1)S(=O)(=O)c1cccc(C(=O)Nc2cc(C)ccn2)c1,i,6.3µM,nt,10µM,i,i
CN(Cc1ccccc1)C(=O)C1CCCN(Cc2ccc(Cl)cc2)C1 (stereo not drawn),?,i,i,i,i,11µM
Cc1nc2sc3c(c2c(=O)o1)CCCC3,40µM,i,i,i,i,i
CC(Oc1ccccc1)C(=O)N1CCC2(CC1)CC(=O)c1ccccc1O2 (stereo not drawn),nt,nt,nt,nt,i,25µM
CC(=O)O[C@@]12CO[C@@H]1C[C@H](O)[C@@]1(C)C(=O)[C@H](O)C3=C(C)[C@@H](OC(=O)[C@H](O)[C@@H](NC(=O)OC(C)(C)C)c4ccccc4)C[C@](O)([C@@H](OC(=O)c4ccccc4)[C@H]21)C3(C)C,8.9µM,?,i,i,nt,nt
S=c1[nH]cnc2scc(-c3ccccc3)c12,i,0.501µM,?,0.501µM,i,i
O=C(COC(=O)CNC(=O)c1ccccc1)NCCCc1ccccc1,nt,nt,nt,nt,i,nt
COC(=O)Nc1nc2c(s1)CCCC2,i,?,i,i,i,i
Brc1ccc(-c2cn3ccccc3n2)s1,i,?,i,?,i,?
CNc1ccccc1C(=O)OCC(=O)Nc1ccc2c(c1)OCO2,nt,nt,nt,nt,i,28.2µM
COc1ccc(-n2nc(C(=O)Nc3ccccc3OC)c3c4ccccc4n(C)c3c2=O)cc1Cl,nt,nt,i,nt,i,i
NS(=O)(=O)c1ccc(Nc2nc(-c3cccc([N+](=O)[O-])c3)cs2)cc1,32µM,i,i,i,i,nt
c1ccc(C2=Nn3c(Cn4nnc5ccccc54)nnc3SC2)cc1,i,i,i,i,i,nt
CC(=O)c1cccc(NC(=O)c2ccc3c(c2)CCCC3)c1,i,1.41µM,nt,2.82µM,i,i
CC(C)=CNNC(=O)c1ccc(O)cc1,nt,nt,nt,nt,i,i
COc1ccc(C2=CC3=C(Br)C(=O)C(C)(OC(=O)c4ccc(Cl)nc4)C(=O)C3=CO2)cc1 (stereo not drawn),i,i,i,i,14µM,i
COc1ccc(-c2cn(-c3ccc(OC)cc3)c3[n+]2-c2ccccc2CC3)cc1,i,?,i,4.47µM,?,i
Clc1ccc(/C=N/c2c(-c3ccco3)nc3ccccn23)cc1,i,i,i,i,i,?
C/C=C/C=C\C(=O)Nc1cccc(C2=NOC3(C2)C[C@H](C(N)=O)N(C(=O)/C=C/C)C3)c1 (stereo partly drawn),22µM,i,i,i,i,i
SMILES,Sfp PPTase inh,RORg inh,Epigenetic reg,VP16 counter,PINK1 expr mod,ClpP mod
COc1ccc(NC(=S)NCc2ccc3c(c2)cc(C)n3C)cc1,i,4.5µM,i,11µM,i,i
C(=C\c1ccccn1)/c1ccccc1,nt,nt,nt,nt,nt,i
CCCNC(=O)Cn1c(=O)c2cccn2c2cccnc21,nt,nt,i,nt,i,i
Cc1noc(C)c1COC(=O)CCCc1nc2ccccc2s1,i,?,i,7.9µM,i,i
CCC(=O)CC,?,i,nt,i,nt,nt
Cc1cccc(C)c1NC(=S)N(Cc1ccccc1)Cc1cccs1,i,7.1µM,i,i[10 µM],i,nt
Nc1c(C(O)(C(F)(F)F)C(F)(F)F)ccc2ccccc12,45µM,i,i,i,i,28µM
Nc1c(C(=O)Nc2ccccc2Cl)nnn1-c1ccc2c(c1)OCCO2,i,0.056µM,nt,?,i,nt
COc1ccc(CCN2CCC(CNC(=O)c3cnn(-c4ccc(C)cc4)c3C3CCN(C(=O)OC(C)(C)C)CC3)CC2)cc1,nt,nt,i,nt,i,i
O=c1cc(O)nc(-c2ccc(Cl)cc2)s1,18µM,i,i,i,i,nt
O=C(O)CCC/C=C\C[C@@H]1[C@@H](CC[C@@H](O)CCc2ccccc2)[C@H](O)C[C@@H]1O,i,i,nt,i,nt,nt
COc1cc(OC)c(NC(=O)c2oc3ccc4c(c3c2C)C(=O)CC(C)(C)O4)cc1Cl,nt,nt,i,nt,i,i
O=[N+]([O-])c1ccc(-c2csc(N/N=C/c3cccnc3)n2)cc1,i,i,i,i,i,i
COCc1cc(C)nc2c1C(=O)NC(c1ccc(Br)cc1)N2Cc1ccccc1 (stereo not drawn),nt,nt,i,nt,?,i
COc1ccc(OC)c(-n2c(-c3cccc(S(=O)(=O)N(C)C)c3)n[nH]c2=S)c1,i,i,i,i,i,nt
Cc1ccccc1C(=O)Nc1ccc(C(=O)OCc2cc(=O)n3c4c(sc3n2)CCCC4)cc1,nt,nt,i,nt,i,?
Cc1ccccc1CSc1nnc(-c2ccccn2)n1C,i,i,i,i,i,nt
C/C(CCc1ccccc1)=N\NC(=S)NCCc1ccccc1,i,5.01µM,nt,6.31µM,i,nt
O=c1c2ccccc2[nH]c(=S)n1CCN1CCN(Cc2ccccc2)CC1,i,35.5µM,i,?,i,i
Cc1ccc(C2NC(=O)c3ccccc3N2)c(C)c1 (stereo not drawn),nt,nt,nt,nt,i,28.2µM
CNC(=O)C1CCN(Cc2cc3ccccc3n2Cc2cccc(C)c2)CC1,nt,nt,i,nt,i,i
CCN(CC)CCCNC(=O)c1ccc2c(c1)NC(=O)C(CS(=O)(=O)Cc1ccc(F)cc1Cl)N2 (stereo not drawn),nt,nt,i,nt,i,3.2µM
COc1ccc(C(=O)N(C)Cc2ccccn2)cc1OC1CCN(C(C)C)CC1,i,i,nt,?,i,28µM
Fc1ccccc1Cn1cc(C(=S)N2CCOCC2)c2ccccc21,i,?,i,i,i,i
Cc1ccc(Cl)c2c1=NC(=O)C=2c1[nH]c(=S)[nH]c1O,40µM,i,i,i,i,nt
SMILES,Sfp PPTase inh,RORg inh,Epigenetic reg,VP16 counter,PINK1 expr mod,ClpP mod
O=c1c(CCc2ccccc2)nc2cnc(N3CCOCC3)nc2n1Cc1cccs1,i,i,nt,i,i,nt
COc1ccc(-c2cc(-c3ccc(Cl)cc3)n[nH]2)c(O)c1,i,8.9µM,nt,?,i,i
CCC(C)Nc1nc2c(c(=O)n(C)c(=O)n2C)n1Cc1ccc(Cl)cc1 (stereo not drawn),i,i,i,i,i,i
Cc1cc(=O)n2nc(N(C)CC(=O)NCc3ccc(Cl)cc3)sc2n1,nt,nt,i,nt,i,i
Cc1ccc(NC(=O)N2CCC(CN3CCCC3)CC2)c(C)c1,nt,nt,i,nt,i,i
COc1ccc2ccccc2c1/C=N/NC(=O)c1nnn(-c2nonc2N)c1C(C)C,i,?,nt,?,i,nt
CC1CC=CC2C1C(=O)N(Cc1ccccc1)C2c1ccc(-c2ccc(N(C)C)cc2)cc1F (stereo not drawn),i,i,nt,i,nt,nt
COc1ccc(Cl)cc1NC(=O)c1cn(C2CCCC2)c(=O)c2c1c1ccccc1n2C,nt,nt,i,nt,i,i

# Screens: PubChem, National Center for Advancing Translational Sciences (NCATS)
